From PubChem BioAssay AID488899 (Broad Institute, 2010)
Out of some 330,000 compounds screened, about 2,800 (0.85%) were called active.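 The calls were made as follows: active = mean inhibition across replicates of 60% or more, whatever share of single replicates reaches that level; inconclusive = some that reach 60%, reason not given; inactive = mean inhibition across replicates below 60%.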 What follows is part of a selection rich in actives, with near analogues and random picks from the rest.

Experiment: MITF transcriptional activity suppression – cell-based, SK-MEL-5, single point, luciferase, primary screen (AID 488899)
Details: SK-MEL-5 TRPM1 promoter luciferase, 24 h; at 12.5 µM; stronger effect = higher value

| Structure (SMILES) | inhibition |
| --- | --- |
| c1ccc2cc3c(NCCN4CCOCC4)ccnc3cc2c1 | 80.4% (active) |
| CN(c1ccc2nc3ccccc3c(=O)n2n1)C1CCCCC1 | 84.7% (active) |
| Cn1c(NC(=O)c2ccccc2)nc2ccccc21 | -26.1% (inactive) |
| CCN1/C(=C\c2ccc3ccccc3[n+]2CC)Sc2cc(C)ccc21 | 104% (active) |
| Cc1nnc(N/N=C/c2ccccn2)[nH]c1=O | 79.6% (active) |
| CC(C)C(C(=O)NC1CCCCC1)N(CC1CCCO1)C(=O)CNS(=O)(=O)c1ccc(F)cc1 (stereo unspecified) | 10.3% (inactive) |
| COc1ccc(C(=O)Nc2ccccc2C(=O)N2CCN(c3ccccc3)CC2)cc1 | -1.5% (inactive) |
| CN(C)CCCN(C(=O)c1ccc(S(=O)(=O)N2CCCc3ccccc32)cc1)c1nc2ccc(F)cc2s1 | 70.8% (active) |
| COc1ccc(CCN2CC(C(=O)OCC(=O)NCc3ccccc3Cl)CC2=O)cc1OC (stereo unspecified) | -2.95% (inactive) |
| COCCN(Cc1cc2cc3c(cc2nc1Cl)OCO3)C(=O)c1cccc(C)c1 | 10% (inactive) |
| CCOc1ccc(N/C=C/C(=O)c2cc(OC)c(OC)c(OC)c2)cc1 | 4.18% (inactive) |
| CCOc1ccc(CCNC(=O)COC(=O)C2CCN(S(=O)(=O)c3ccccc3)CC2)cc1OCC | 9.54% (inactive) |
| CN1c2ccc(C=O)c3c(C=O)ccc(c23)N(C)C1(C)C | 96.4% (active) |
| CN(O)C(=S)c1ccccc1 | 82% (active) |
| COc1ccc(S(=O)(=O)N2CCC(C(=O)N3CCc4ccccc4C3)CC2)cc1OC | 1.79% (inactive) |
| O=C(C[C@H]1C[C@H](C(=O)N2CCOCC2)[C@@]2(CCC3CCCC3)c3[nH]c4ccc(Cl)cc4c3CCN2C1=O)NCc1ccco1 | 21.2% (inactive) |
| CSCCC(NS(=O)(=O)c1ccc(C)cc1)C(=O)N(C)CC(=O)Nc1ccccc1Br (stereo unspecified) | 11.6% (inactive) |
| Cc1nn(Cc2ccc(Cl)cc2)c(Cl)c1/C=N/NC(=O)c1cccnc1 | 18.6% (inactive) |
| CCOc1cccc2c1OC1(CCCCC1)N1N=C(c3cccnc3)CC21 (stereo unspecified) | -62.4% (inactive) |
| COc1ccc(CNC(=O)CN2C(=O)c3ccccc3S2(=O)=O)cc1 | 13.6% (inactive) |
| COc1cc(C(=O)N2CCN(C3CCC(C)CC3)CC2)cc(OC)c1OC (stereo unspecified) | -0.962% (inactive) |
| Cc1cc(C(=O)N/N=C/c2cc([N+](=O)[O-])cc(C)c2O)n[nH]1 | 11.2% (inactive) |
| C[C@@H]1C[C@@H]2O[C@H]2/C=C\C=C\C(=O)Cc2c(Cl)c(O)cc(O)c2C(=O)O1 | 71.8% (active) |

| Structure (SMILES) | inhibition |
| --- | --- |
| Cc1ccc(S(=O)(=O)NCc2ccc(C(=O)NC3CCC(C)CC3)cc2)cc1 (stereo unspecified) | -5.23% (inactive) |
| COc1cccc2c1C(=O)c1c(O)c3c(c(O)c1C2=O)CC(O)(C(C)=NNC(=O)c1ccc(Cl)c(Cl)c1)CC3OC1CC(N)C(O)C(C)O1 (stereo unspecified) | 82.2% (active) |
| COc1cc(OC)cc(-c2c(-c3cccs3)c3cc(-c4ccc(OC)cc4F)ccc3n2C)c1 | 13.6% (inactive) |
| O=C1CC(c2ccccc2)C(c2ccccc2)=NN1 (stereo unspecified) | 5.8% (inactive) |
| CNC[C@H](CC1CCCCC1)NC[C@H](NCCC1CCCC1)[C@H](C)O | 78.2% (active) |
| CC(=O)N(OCc1ccc(OC(C)C)c(Cl)c1)C(C)=O | -2.52% (inactive) |
| O=C(Nc1cc2c3c(c1)C1CCCC1CN3CC1CCCC21)c1ccc([N+](=O)[O-])cc1 (stereo unspecified) | 1.02% (inactive) |
| C/C(=N\NC(=O)Cc1ccc(Cl)cc1)c1ccccn1 | 80% (active) |
| N#CCSc1nc(-c2ccccc2)nc2ccc(F)cc12 | 6.09% (inactive) |
| C=CCOc1ccc(/C=C2\SC(=S)N(CCC(=O)O)C2=O)cc1 | 78.2% (active) |
| O=[N+]([O-])c1ccc(N=NNc2ccc([N+](=O)[O-])cc2)cc1 | -19.3% (inactive) |
| COC(C[C@H](O)CC(=O)COCc1ccccc1)OC | -3.12% (inactive) |
| CC(=O)c1ccc(S(=O)(=O)N2CCC3(CC2)OCCO3)cc1 | 8.67% (inactive) |
| CCOC(=O)c1c(C)[nH]c2c1-c1ccccc1C(=O)C2=O | 106% (active) |
| O=C(NN=Cc1ccc([N+](=O)[O-])cc1)C1CC1 | -20.4% (inactive) |
| COc1ccc(N2C(=O)C(CC(=O)Nc3ccccc3)N(Cc3ccc(OC)c(OC)c3)C2=O)cc1 (stereo unspecified) | -7.22% (inactive) |
| NN=C(NN=Cc1ccccc1)c1ccccc1 | -40.6% (inactive) |
| Cn1c(=S)sc2ccc3ccccc3c21 | 0.517% (inactive) |
| Nc1ccc2[nH]c(=S)sc2c1 | -7.16% (inactive) |
| CCC(=C/c1sc2ccc3ccccc3c2[n+]1C)/C=C1\Sc2ccc3ccccc3c2N1C | 77.8% (active) |
| CN(C)Cc1c(C(=O)N/N=C/c2ccccc2OCc2ccc(F)cc2)nnn1-c1nonc1N | -15.2% (inactive) |
| Cc1cc(NC(=O)C(C)SCC(=O)Nc2cccc(S(=O)(=O)N3CCCCCC3)c2)no1 (stereo unspecified) | 18.1% (inactive) |
| COc1ccccc1NC(=O)CCCc1c[nH]c2ccccc12 | -1.28% (inactive) |

| Structure (SMILES) | inhibition |
| --- | --- |
| O=C(Nc1ccc(Br)cn1)C1CCN(S(=O)(=O)c2cccs2)CC1 | 20.1% (inactive) |
| Cc1cc(-c2n[nH]c(=S)n2/N=C/C(Br)=C/c2ccccc2)n[nH]1 | 71.3% (active) |
| COc1cccc2sc(N(CCCN(C)C)C(=O)CCS(=O)(=O)c3ccccc3)nc12 | 31.1% (inactive) |
| C=CCn1cc(C(=O)NCc2ccc(Cl)cc2)c(=O)c2cc(S(=O)(=O)N(CC)CC)ccc21 | -5.87% (inactive) |
| O=C(O)c1ccc(S(=O)(=O)c2ccccc2)s1 | 11.8% (inactive) |
| CCCCCN(C(=O)NC(=O)Nc1ccccc1C)S(C)(=O)=O | 4.88% (inactive) |
| CCCSC(=S)NC1CCS(=O)(=O)C1 (stereo unspecified) | 17% (inactive) |
| CCC(C)Cn1c(O)cc2nn(-c3nc4ccccc4s3)c(=O)c-2c1C (stereo unspecified) | 89% (active) |
| O=c1oc2ccccc2c(=O)c2ccccc12 | -0.811% (inactive) |
| C=C(C)C(=O)Nc1cccc(C2=NOC3(C2)C[C@H](C(N)=O)N(C(=O)C(c2ccccc2)c2ccccc2)C3)c1 (stereo partly specified) | 0.48% (inactive) |
| O=C(CCNC(=O)c1ccc([N+](=O)[O-])cc1)NC1CCCCC1 | 8.98% (inactive) |
| O=C(Nc1c[nH]c(=O)[nH]c1=O)OCc1ccccc1 | 0.994% (inactive) |
| Cc1cccc(N(C(=O)Cn2nnc(-c3ccc(C)o3)n2)C(C(=O)NC2CCCC2)c2ccncc2)c1 (stereo unspecified) | 3.32% (inactive) |
| CCN1CCN(C(=O)CSc2ccc(C)cc2)CC1 | -21.2% (inactive) |
| NC(=O)C1CCN(C(=O)c2cc(S(=O)(=O)N3CCN(c4ccccc4)CC3)ccc2Cl)CC1 | 4.66% (inactive) |
| O=C(NNC(=S)NCCCN1CCOCC1)c1ccncc1 | -1.68% (inactive) |
| COc1ccc(C(=O)NC2CC(C)(C)NC(C)(C)C2)cc1OC | 1.95% (inactive) |
| COc1ccc(C(=O)N[C@H](C(=O)NCc2ccccc2)C(C)C)cc1 | 9.58% (inactive) |
| COCC(=O)Nc1c(C(=O)N2CCCC2)oc2ccccc12 | -5.06% (inactive) |
| COc1cccc(Oc2ccc(N)cc2)c1 | -4.14% (inactive) |
| CC(C)(C)c1nnc2sc(SCC(O)=C(C#N)c3nc4ccccc4[nH]3)nn2c1=O | -7.27% (inactive) |
| COc1cc(OC)cc(C(=O)N[C@H](C(=O)NNC(=O)c2ccc(Br)cc2)C(C)C)c1 | 13.3% (inactive) |
| Cc1ccc(S(=O)(=O)CC(=O)Nc2nnc(C)s2)cc1 | 7.41% (inactive) |

| Structure (SMILES) | inhibition |
| --- | --- |
| CC(=O)N(CC(O)CO)c1c(I)c(C(=O)NCC(O)CO)c(I)c(C(=O)NCC(O)CO)c1I (stereo unspecified) | -3.11% (inactive) |
| CCN(CC)S(=O)(=O)c1ccc(NC(=O)c2cnc(C)cn2)cc1 | 10.2% (inactive) |
| O=C(O[C@@H]1[C@H](Cc2ccccc2)NS(=O)(=O)[C@H]2C[C@@H]3C=C[C@]12O3)c1ccccc1Br | -5.01% (inactive) |
| CCN1C(=O)N[C@@H](c2ccccc2)C(C(=O)OC)=C1C | -9.9% (inactive) |
| CC12CN3CCN(CC(C3)/C1=N\NC(=O)c1ccccc1N)C2 | 9.43% (inactive) |
| CC(=NNC(=O)c1ccncc1)c1ccc(Cl)c(Cl)c1 | -7.3% (inactive) |
| CCOc1ccc(N/C=C/C(=O)c2ccccc2)cc1 | 8.94% (inactive) |
| COc1ccc(C2NC(=O)C(=O)/C2=C(\O)c2ccc(Cl)cc2)cc1OC (stereo unspecified) | -6.72% (inactive) |
| O=C(CN1CCN(c2ncccn2)CC1)Nc1ccccc1C(F)(F)F | 18.5% (inactive) |
| Cc1c(C)n(Cc2ccc(Cl)cc2)c2ccc(C(=O)NCCCN3CCOCC3)cc12 | 1.78% (inactive) |
| COc1cccc(CC(=NO)c2cccc(OC)c2)c1 | -0.084% (inactive) |
| CN(CC(=O)Nc1ccc(F)c(F)c1F)C(=O)Cn1cnc2c1c(=O)n(C)c(=O)n2C | -2.69% (inactive) |
| O=C(O)c1ccc(Cn2cnc3c(=S)nc[nH]c32)cc1 | -0.814% (inactive) |
| C[C@H]1CN([C@@H](C)CO)C(=O)Cc2cc(NC(=O)Cc3ccccc3)ccc2O[C@H]1CN(C)S(=O)(=O)c1cccs1 | 14.1% (inactive) |
| CCOc1ccc(NC(=O)CSc2ncnc3c2sc2ccccc23)cc1 | 4.52% (inactive) |
| Cc1ccc(-n2nc(N)c3c(=O)oc(N(C)C)nc32)cc1 | -8.9% (inactive) |
| COCC(=O)N(C)[C@H]1C[C@H]2c3cc(Oc4ccccc4C)ccc3CCN2C(=O)[C@H]1[C@H](C)O | -16.5% (inactive) |
| CCCOc1ccc(/C=N/NC(=O)C2CC2)c(OCCC)c1 | -7.21% (inactive) |
| Cc1ccc(S(=O)(=O)N(CC(=O)Nc2cccc([N+](=O)[O-])c2)Cc2ccc(Cl)cc2)cc1 | 15.8% (inactive) |
| O=S1(=O)CCC(NC(=S)SCc2ccccc2Br)C1 (stereo unspecified) | 75.3% (active) |
| COc1ccc(CCN2C(=O)CC(N3CCC(C(N)=O)CC3)C2=O)cc1OC (stereo unspecified) | 18.7% (inactive) |
| CCOC(=O)c1ccccc1OC(=O)Oc1ccccc1C(=O)OCC | 24% (inactive) |
